Only some compounds are listed: those with a hit (about 2.5% of all), similar ones and a draw of the others.
Pol iota inh: DNA polymerase iota (human) inhibition; Q9UNA4; Pol iota fluorescent replication assay, 10 min; Potency, µM (highest dose often 115 µM), for the others: at the top dose activity, negative = inhibition, usual class: inhibitors; actives 1% (n = 390,000)
Target sequence (Q9UNA4 whole entry, looked up): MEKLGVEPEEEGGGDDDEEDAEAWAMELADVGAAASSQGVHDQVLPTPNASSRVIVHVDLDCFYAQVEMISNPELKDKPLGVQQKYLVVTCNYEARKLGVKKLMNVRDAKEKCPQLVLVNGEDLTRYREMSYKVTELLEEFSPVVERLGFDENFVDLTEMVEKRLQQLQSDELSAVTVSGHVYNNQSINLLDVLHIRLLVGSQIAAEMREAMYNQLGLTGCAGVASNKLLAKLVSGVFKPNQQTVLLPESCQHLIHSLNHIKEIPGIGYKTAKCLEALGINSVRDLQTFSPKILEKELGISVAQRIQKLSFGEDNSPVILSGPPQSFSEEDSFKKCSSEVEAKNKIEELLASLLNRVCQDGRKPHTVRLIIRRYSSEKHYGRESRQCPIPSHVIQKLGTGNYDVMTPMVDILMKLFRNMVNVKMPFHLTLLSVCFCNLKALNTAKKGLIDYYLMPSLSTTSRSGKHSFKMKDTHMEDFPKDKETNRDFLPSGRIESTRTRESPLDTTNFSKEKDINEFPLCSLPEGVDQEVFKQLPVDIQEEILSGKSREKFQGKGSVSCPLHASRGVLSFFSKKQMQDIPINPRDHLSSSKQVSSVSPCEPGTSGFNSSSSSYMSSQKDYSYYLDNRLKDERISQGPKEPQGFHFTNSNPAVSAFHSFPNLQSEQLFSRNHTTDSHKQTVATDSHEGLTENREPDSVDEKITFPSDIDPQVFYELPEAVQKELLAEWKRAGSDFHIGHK
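Pol iota at 10 nM preincubated 15 min with compounds at room temperature; reaction started with fluorescent substrate, 50 nM final. Fluorescence read kinetically at 0 and 10 min; buffer-only wells as negative control.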
Pol beta inh: DNA polymerase beta (human) inhibition | P06746 | Pol beta primer extension/strand displacement, fluorescence kinetic | Potency, µM (series often up to 114 µM), without a hit: at the top dose activity change, negative = inhibition, usual class: inhibitors | actives 1.3% (n = 340,000); note: % is set by controls: 0 for no effect and ±100 for the full control effect
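Reaction started by 50 nM substrate onto compound-treated Pol beta (10 nM, 15 min preincubation, room temperature); plates read at 0 min and 10 min. Normalized concentration-effect data fitted by four-parameter Hill equation.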
L3MBTL1 block: blocks human L3MBTL1; Q9Y468; AlphaScreen L3MBTL1–H3K9me1 peptide binding; Potency, µM (doses to about 57.1 µM), inactives show at the highest dose activity, negative = inhibition, most hits filed as inhibitors; actives 0.66% (n = 230,000); AID 485360; note: % is set by controls: 0 for no effect and ±100 for the full control effect; nearly all actives have a fitted effect of over 60% in size
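L3MBTL1 50 nM + b-AHA-H3(1-15)K9me1 75 nM, 30 min RT; compound added, 30 min RT; streptavidin donor/Ni-chelate acceptor beads 10 ug/mL each final, 30 min RT dark; AlphaScreen read.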
WRN inhibitor: inhibitors of human WRN helicase; actives 0.46% (n = 360,000); Q14191; Potency, µM (titrated, usually from 114 µM), without a hit: at the highest dose activity change, negative = inhibition, usual class: inhibitors; WRN helicase unwinding, fluorescent forked duplex, kinetic; AID 651768; note: % is set by controls: 0 for no effect and ±100 for the full control effect; nearly all actives have a fitted effect of over 55% in size
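Kinetic fluorescence helicase assay: unwinding of a quenched forked DNA duplex (100 nM final) with 2 mM ATP final raises red fluorescence (525/598 nm). Compounds sat 15 min at room temperature with 20 nM WRN beforehand.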
Pol kappa inh: inhibitors of human DNA polymerase kappa | Q9UBT6 | purified Pol kappa, fluorescent DNA synthesis assay, 10 min | Potency, µM (highest dose often 107 µM), for the others: top-dose activity, negative = inhibition, most hits filed as inhibitors | actives 0.53% (n = 400,000) | AID 588579; note: % is set by controls: 0 for no effect and ±100 for the full control effect
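Kinetic fluorescence readout at 0 and 10 min followed reaction start with substrate at 50 nM final. Beforehand, enzyme (10 nM Pol kappa) stood 15 min with compound at room temperature; buffer-only wells were negative controls.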
Pol eta inh: blocks human DNA polymerase eta activity; recombinant Pol eta, fluorescent DNA replication assay; Potency, µM (titrated, usually from 114 µM), for the others: at the highest dose activity change, negative = inhibition, actives largely listed as inhibitors; actives 1.2% (n = 390,000); AID 588591; note: % is set by controls: 0 for no effect and ±100 for the full control effect
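Fluorescent replication assay: 50 nM final substrate added after a 15 min room-temperature compound preincubation with 10 nM enzyme. Signal taken at 0 min and again at 10 min.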
An asterisk follows results filed as active; ? = inconclusive; · = not tested or not shown; [ ] = dose if it differs, or a comment. Calls come from the whole dose curve; as a rule, active = well fitted curve in the direction sought with a large enough effect; inconclusive = small, poorly fitted or top-dose-only effect, or another doubt; inactive = no such curve, though single readings can be large; an effect the other way counts as inactive or inconclusive. Potency is the fitted concentration of half-maximal effect.

SMILES	Pol iota inh	Pol beta inh	L3MBTL1 block	WRN inhibitor	Pol kappa inh	Pol eta inh
CCOc1cc(/C=C2\C(=N)N3N=C(S(=O)(=O)CC)SC3=NC2=O)ccc1OC(=O)c1ccco1	-4.0%	-46.8%	·	-6.3%[11.6 µM]	-3.8%	?
Cc1c(C(=O)N2CCN(c3ccccn3)CC2)oc2ccccc12	13.6%	2.9%	27.5%	-4.1%	-12.0%	-6.0%
CC(C)c1ccc(S(=O)(=O)/N=C2\C=C(NS(=O)(=O)c3ccccc3)C(=O)c3ccccc32)cc1	?	?	·	?	-20.2%	79.4µM*
CCCCCCCC/C=C\CCCCCCCCCCCC(=O)O	·	·	·	·	10.6µM*	·
Cc1ccc(S(=O)(=O)NNc2ccccc2)c(C)c1	-9.9%	?	7.5%	50.1µM*	-7.8%	-5.8%
N#C/C(=C\c1ccccc1)C(=O)Nc1sc2c(c1C(N)=O)CCC2	?	-1.4%	·	·	-19.0%	-13.5%
Cc1ccc(CC(=O)Nc2nc3c(s2)CCCC3)cc1	7.6%	-13.3%	·	-5.8%	-10.0%	-10.7%
NC(=O)c1ccsc1NC(=O)COC(=O)c1ccccn1	?	·	-21.5%	-6.1%[11.6 µM]	?	?
CCCC(=O)OCCNc1cc(SCc2ccco2)c2nonc2c1[N+](=O)[O-]	2.51µM*	11.2µM*	?	35.5µM*	35.5µM*	11.2µM*
CCOC(=O)c1cnc2c(Cl)cc(Cl)cc2c1Nc1ccccc1OC	-0.1%	-1.6%	·	·	-4.5%	1.7%
O=C(NCc1cccnc1)C(=O)Nc1cc2c3c(c1)CC(=O)N3CCC2	21.3%	·	-11.9%	-17.4%	-15.5%	-4.4%
c1ccc(-c2nc3nonc3c3nc4ccccc4n23)cc1	22.6%	44.7µM*	-3.7%	-23.0%	-3.1%	-2.2%
CCOC(=O)c1cc2c(=Cc3ccc(N(C)C)cc3)c3ccccc3n2[n+]1C	39.8µM*	·	·	15.8µM*	-20.0%	?
CC1=NN(C(=O)c2ccncc2)C(=O)C1N=Nc1ccc2ccccc2c1 (stereo not given)	89.1µM*	·	·	-0.8%[11.6 µM]	?	?
O=C(Cc1ccccc1)NO	8.4%	·	·	·	-2.0%[60.1 µM]	·
COC1=CC(=Cc2c(N)n3nc(CC(=O)N4CCCCC4)sc3nc2=O)C=C(OC)C1=O	?	16.9%	·	-9.8%[11.6 µM]	?	56.2µM*
CCCC(=O)N1CCCC1(C)C(=O)NCc1ccc(F)cc1Cl (stereo not given)	·	·	·	-7.9%	·	·
COc1ccc(CNC(=O)C(CC(C)C)NS(=O)(=O)c2ccc3c(c2)oc(=O)n3C)cc1 (stereo not given)	-6.5%	19.4%	·	·	-8.4%	3.4%
COc1cc(O)c2c(c1)oc(=O)c1c3cc(O)c(O)cc3oc21	·	·	·	·	0.752µM*	·
O=C(CSc1nnnn1C1CCCC1)NCCc1ccccc1	-2.6%	-1.7%	·	1.6%	1.1%	-22.6%
O=C(Cn1ncc2c3ccccc3n(Cc3cccc(Cl)c3)c2c1=O)N1CCCCCC1	?	25.1µM*	·	·	-25.0%	-19.9%
COC(=O)C1=CO[C@@H](O[C@@H]2OC(CO)[C@@H](O)[C@@H](O)[C@@H]2O)C2C1CC[C@]2(C)O (stereo not given in full)	21.8%	·	·	-0.8%	-1.8%	-15.6%
Cc1ccnc(NS(=O)(=O)c2ccc(NC(=O)c3cc(-c4ccc(Br)cc4)nc4ccccc34)cc2)n1	44.7µM*	79.4µM*	-7.8%	?	-31.5%	35.5µM*
CCOC(=O)c1ccc(NC(=O)CSCCC(=O)O)cc1	-15.3%	-0.9%	2.8%	4.9%	15.3%	-5.3%
COc1ccc2[nH]c(=O)c(-c3nnn(-c4ccccc4)n3)cc2c1	18.1%	2.1%	11.0%	5.1%	14.5%	-11.7%
SMILES	Pol iota inh	Pol beta inh	L3MBTL1 block	WRN inhibitor	Pol kappa inh	Pol eta inh
O=C(O)c1ccc(-n2ncc3c2/C(=C\c2cccc([N+](=O)[O-])c2)CC3)cc1	?	·	·	-21.8%	-10.9%	?
COc1ccc(S(=O)(=O)N2CCOCC2)cc1NC(=O)c1ccc(=O)[nH]c1	28.0%	·	8.7%	3.2%	-0.3%	-5.8%
COc1ccc(CN2C(=O)Cc3c2nc(N)c2c(N)nc(N4CCOCC4)c(C#N)c32)cc1	7.94µM*	18.9%	·	8.2%	-0.4%	?
CCCC1=C/C(=C/c2ccc(-c3ccccc3OC)o2)C(=O)O1	?	?	-17.8%	-28.4%[57.1 µM]	-38.1%	25.1µM*
CN=c1scc(-c2ccc(F)cc2)n1/N=C/c1ccc(O)c(O)c1	?	5.01µM*	·	-19.9%	-23.4%	?
CSc1ncc(C(=O)Nc2ccc(F)cc2F)c(-c2ccccc2)n1	?	8.8%	·	·	3.1%	4.0%
CCN1CCCC1CNC(=O)c1ccc2c(c1)NC(=O)/C(=C\c1ccc(C)cc1)S2 (stereo not given)	34.6%	6.3%	·	-9.2%	-21.7%	-31.9%
Cc1cccc(C)c1OCc1cc(C(=O)N2CCC(c3ccncc3)CC2)no1	32.0%	1.6%	·	-6.7%	-5.0%	-24.0%
COc1cccc(-n2c(-c3ccccc3F)nc3c(cnn3-c3ccc(C)cc3)c2=O)c1	15.8µM*	5.0%	·	·	-16.0%	-9.7%
O=C(Nc1cccc(C(=O)O)c1)/C(=C\c1ccco1)NC(=O)c1ccccc1Cl	?	1.7%	·	0.3%[11.6 µM]	35.5µM*	-13.5%
O=c1c(C(c2ccccc2)c2c(O)sc3ccccc3c2=O)c(O)sc2ccccc12	20.8%	31.6µM*	·	-1.4%[57.1 µM]	-2.3%	-13.0%
Oc1c(Cl)cc(Cl)cc1/C=C/c1ccc2cccc(O)c2n1	22.7%	28.2µM*	-18.5%	-23.3%	-15.5%	-28.2%
CSc1nc(N(CCO)CCO)c2sc3nc(-c4ccco4)c4c(c3c2n1)CCC4	1.78µM*	1.78µM*	2.51µM*	12.6µM*	10µM*	1.12µM*
COC(=O)c1cc(CNC(=O)C2CC(=O)N(c3ccc4c(c3)OCCO4)C2)ccc1OC (stereo not given)	27.0%	·	-5.6%	-1.4%	-13.4%	-28.8%
COc1ccc(C(=O)Nc2c(N)nc(SCC(=O)Nc3ccc(NC(C)=O)cc3)[nH]c2=O)cc1	79.4µM*	35.5µM*	·	-29.4%	?	?
Nc1nc(Nc2ccccc2F)nc(N2CCCC2)c1[N+](=O)[O-]	20.4%	79.5%	·	-4.7%	7.1%	-10.7%
NC(=O)c1ccsc1NC(=O)COC(=O)c1cnccn1	79.4µM*	·	-10.9%	?	?	?
O=C(O)CSc1ccccc1C(=O)O	15.7%	-0.4%	·	-0.7%	-4.5%	4.0%
N=C1SC(c2ccccc2)C(=O)N1c1ncc(Cc2ccccc2Cl)s1 (stereo not given)	?	17.8µM*	12.3%	?	?	?

High-throughput results from PubChem.
